Data on seven compounds can be found in PubChem BioAssay.

Records with an inconclusive call do not appear. The source made the active and inactive calls.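 How the source made its calls, unless noted: active means differentiation response of at least 50%, scaled between solvent and reference control, from cells with both markers; inactive means the rest.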

Experiment [1] is described as follows: yeast TOR pathway RPL19A-GFP modulators, primary screen, cell-based, S. cerevisiae, multiplex flow cytometry (AID 1862; in the data active means percent of DMSO control GFP below about 86%;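 further: lower values mimic rapamycin by blocking the RPL19A rise seen in DMSO cells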). The note with it: S. cerevisiae RPL19A-GFP strain, flow cytometry fluorescence, 3 h; at 10 µM; stronger effect = lower value. (A flow cytometer gives signals particle by particle.)
The nature of experiment [2]: modulators of MEP2-GFP levels in yeast, primary screen, S. cerevisiae, multiplex flow cytometry (AID 1867;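 active means GFP response, as percent of the DMSO control, above the screen-wide mean plus 3 SD, about 139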;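 further: median GFP channel fluorescence of barcode-gated MEP2-GFP cells measured by flow cytometry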). The note with it: S. cerevisiae MEP2-GFP strain, 3 h, at 10 µM, stronger effect = higher value, 100% means same as DMSO wells.
The nature of experiment [3]: modulators of CIT2-GFP expression in yeast, primary screen, S. cerevisiae, GFP fusion, multiplex flow cytometry (AID 1870;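 active means percent response above a set limit, the screen-wide mean plus 3 SD, cut at about 130% in these data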;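 further: barcoded CIT2-GFP strain pooled with four other GFP strains with rapamycin as positive control; median GFP fluorescence per well over plate mean of DMSO wells so 100% = DMSO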). The note with it: 3 h, at 10 µM, stronger effect = higher value.
The nature of experiment [4]: modulators of LAP4-GFP expression in yeast, primary screen, S. cerevisiae, multiplex flow cytometry (AID 1873;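 active means GFP signal, as percent of the solvent control, above the screen mean plus 3 SD, about 149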). Particulars: 3 h, at 10 µM, stronger effect = higher value.
The nature of experiment [5]: modulators of AGP1-GFP expression in yeast TOR pathway, primary screen, cell-based, multiplex flow cytometry, S. cerevisiae (AID 1887;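 active means GFP signal above the screen-wide mean plus 3 SD, that is over about 124.5% of the solvent control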;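 further: AGP1-GFP fusion strain of S. cerevisiae within a five-strain barcoded multiplex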). Particulars: 3 h, at 10 µM, stronger effect = higher value.
Experiment [6] is described as follows: inhibitors of CD8+ T cell-vesicle binding, pilot screen, LFA-1/ICAM-1 modulator project, MLPCN validation set, flow cytometry (AID 2523;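 active means response below a set limit, under 55% cells CD8-positive and vesicle-bound, and CD8 cells' 90th-percentile brightness under 279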;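 on vesicle binding response: mean PE anti-B7-1 fluorescence of CD8+ cells relative to row control; 100% = QL9-loaded vesicles with DMSO vehicle in the same plate row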). Particulars: 2C mouse CD8+ T cells, at 7 µM, stronger effect = lower value; double positive events: measured here: CD8+/vesicle+ event percentage.
In experiment [7] the target is Integrin beta-1 (Homo sapiens) + Integrin alpha-4 (Homo sapiens) (UniProt P13612+P05556). Put plainly: inhibition of HUTS-21 binding to VLA-4, pilot screen, VLA-4 allosteric modulator project, U937 cells, HUTS-21 mAb, flow cytometry, validation set (AID 2674;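 active means inhibition above 50%, about 3 SD of the validation set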;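 further: antibody binding induced by the VLA-4 ligand LDV present at three times its Kd; 0% = LDV ligand with antibody and no compound and 100% = antibody without LDV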). Particulars: HUTS-21 LIBS mAb binding, at 6.7 µM, stronger effect = higher value, binding induced by LDV ligand.
Sequence of Integrin beta-1 (Homo sapiens) + Integrin alpha-4 (Homo sapiens) (P05556 whole entry, looked up): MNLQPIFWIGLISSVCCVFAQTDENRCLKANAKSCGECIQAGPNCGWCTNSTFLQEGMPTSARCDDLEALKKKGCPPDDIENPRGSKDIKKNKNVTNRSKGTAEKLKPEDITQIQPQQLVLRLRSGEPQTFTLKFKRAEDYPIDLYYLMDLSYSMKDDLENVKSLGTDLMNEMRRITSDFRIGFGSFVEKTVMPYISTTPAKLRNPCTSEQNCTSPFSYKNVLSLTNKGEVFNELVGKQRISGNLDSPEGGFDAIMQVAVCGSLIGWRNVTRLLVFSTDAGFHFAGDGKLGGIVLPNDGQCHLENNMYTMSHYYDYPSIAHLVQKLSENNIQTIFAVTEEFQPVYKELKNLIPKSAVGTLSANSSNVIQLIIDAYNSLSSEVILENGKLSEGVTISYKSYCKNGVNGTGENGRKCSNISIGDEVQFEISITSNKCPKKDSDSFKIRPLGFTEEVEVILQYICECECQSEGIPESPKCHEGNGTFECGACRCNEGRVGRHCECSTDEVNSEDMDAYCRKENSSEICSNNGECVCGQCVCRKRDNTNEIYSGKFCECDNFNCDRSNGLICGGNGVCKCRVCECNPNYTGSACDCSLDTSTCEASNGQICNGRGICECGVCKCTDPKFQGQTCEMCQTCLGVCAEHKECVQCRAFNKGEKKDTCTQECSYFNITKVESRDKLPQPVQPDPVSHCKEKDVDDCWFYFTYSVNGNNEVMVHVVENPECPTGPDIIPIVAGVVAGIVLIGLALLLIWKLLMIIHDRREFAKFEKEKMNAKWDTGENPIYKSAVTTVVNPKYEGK
Sequence of Integrin beta-1 (Homo sapiens) + Integrin alpha-4 (Homo sapiens) (P13612 whole entry, looked up): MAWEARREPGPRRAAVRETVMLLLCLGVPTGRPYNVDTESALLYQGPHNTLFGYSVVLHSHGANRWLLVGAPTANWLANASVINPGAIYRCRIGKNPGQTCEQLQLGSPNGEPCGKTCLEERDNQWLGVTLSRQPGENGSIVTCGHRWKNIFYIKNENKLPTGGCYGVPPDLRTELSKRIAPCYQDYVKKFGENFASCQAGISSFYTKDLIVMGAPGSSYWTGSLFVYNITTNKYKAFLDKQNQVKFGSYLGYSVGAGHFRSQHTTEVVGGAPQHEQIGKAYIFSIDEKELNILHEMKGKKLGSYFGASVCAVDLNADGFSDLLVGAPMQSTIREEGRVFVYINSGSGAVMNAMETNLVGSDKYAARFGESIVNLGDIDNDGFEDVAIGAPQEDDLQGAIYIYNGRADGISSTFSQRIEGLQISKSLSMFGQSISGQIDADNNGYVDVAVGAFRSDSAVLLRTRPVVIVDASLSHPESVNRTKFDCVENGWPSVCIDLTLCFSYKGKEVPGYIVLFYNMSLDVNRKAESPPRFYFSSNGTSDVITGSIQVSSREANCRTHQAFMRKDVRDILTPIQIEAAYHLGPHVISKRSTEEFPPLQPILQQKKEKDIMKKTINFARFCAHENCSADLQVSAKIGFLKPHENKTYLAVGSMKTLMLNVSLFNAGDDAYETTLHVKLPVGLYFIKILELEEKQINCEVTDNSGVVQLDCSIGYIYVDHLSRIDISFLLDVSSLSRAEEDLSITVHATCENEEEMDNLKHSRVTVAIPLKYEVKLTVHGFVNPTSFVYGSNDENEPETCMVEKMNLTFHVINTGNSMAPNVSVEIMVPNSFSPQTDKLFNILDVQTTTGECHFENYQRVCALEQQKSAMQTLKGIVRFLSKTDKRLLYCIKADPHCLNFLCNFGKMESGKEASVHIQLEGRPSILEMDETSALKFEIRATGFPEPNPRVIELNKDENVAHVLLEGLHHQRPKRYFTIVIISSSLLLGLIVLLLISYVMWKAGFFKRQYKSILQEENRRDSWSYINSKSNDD
The nature of experiment [8]: superoxide lowering in aged yeast cells, pilot screen, validation compound set (AID 2706;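 active means superoxide response below 65% of plate, a cut near 3 SD across the whole screen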;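 further: yeast exposed to compound for one week at 30 degrees C before staining; 100% = mean of all compound wells on the same plate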). The note with it: S. cerevisiae aging, superoxide DHE fluorescence; at 10 µM; stronger effect = lower value.
Experiment [9] deals with Beta-adrenergic receptor kinase 1 (Homo sapiens) (UniProt P25098). Put plainly: GRK2 binders displacing RNA aptamer, biochemical, validation, human GRK2, bead flow cytometry (AID 488806;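 active means aptamer binding inhibition above 30%, about 3 SD of noise from non-fluorescent compounds; inactive means inhibition at or below 30%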). The note with it: bead-bound GRK2, FAM-aptamer displacement, at 10 µM, stronger effect = higher value.
Sequence of Beta-adrenergic receptor kinase 1 (Homo sapiens) (P25098 whole entry, looked up): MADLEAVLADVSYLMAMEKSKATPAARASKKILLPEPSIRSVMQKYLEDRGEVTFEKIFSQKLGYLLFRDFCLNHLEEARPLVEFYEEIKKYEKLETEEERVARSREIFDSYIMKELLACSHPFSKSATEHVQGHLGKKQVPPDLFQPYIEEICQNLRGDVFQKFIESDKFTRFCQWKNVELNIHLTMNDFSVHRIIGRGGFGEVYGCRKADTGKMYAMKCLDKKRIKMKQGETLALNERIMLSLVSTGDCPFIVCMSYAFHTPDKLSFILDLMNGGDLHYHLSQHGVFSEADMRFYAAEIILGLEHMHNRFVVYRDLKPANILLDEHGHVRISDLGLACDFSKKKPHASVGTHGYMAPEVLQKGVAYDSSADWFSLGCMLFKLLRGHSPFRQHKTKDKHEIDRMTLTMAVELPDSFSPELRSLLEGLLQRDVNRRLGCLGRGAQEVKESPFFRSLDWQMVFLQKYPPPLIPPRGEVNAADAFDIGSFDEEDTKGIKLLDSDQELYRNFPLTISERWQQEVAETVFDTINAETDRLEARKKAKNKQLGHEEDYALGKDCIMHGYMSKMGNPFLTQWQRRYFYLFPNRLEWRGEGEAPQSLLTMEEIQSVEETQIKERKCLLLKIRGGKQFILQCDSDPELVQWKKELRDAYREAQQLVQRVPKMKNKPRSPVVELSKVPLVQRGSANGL
In experiment [10] the target is Beta-2 adrenergic receptor (Homo sapiens) (UniProt P07550). Briefly: beta2AR agonists driving receptor internalization, pilot screen, cell-based, FAP fluorogen, flow cytometry, validation set (AID 504459;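 active means percent response above 42, roughly 3 SD of non-fluorescent test compounds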;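 further: agonist-driven loss of surface beta2AR via internalization measured by FAP dye flow cytometry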). The note with it: Am2.2-beta2AR cells, FAP surface receptor flow cytometry; at 10 µM; stronger effect = higher value.
Sequence of Beta-2 adrenergic receptor (Homo sapiens) (P07550 whole entry, looked up): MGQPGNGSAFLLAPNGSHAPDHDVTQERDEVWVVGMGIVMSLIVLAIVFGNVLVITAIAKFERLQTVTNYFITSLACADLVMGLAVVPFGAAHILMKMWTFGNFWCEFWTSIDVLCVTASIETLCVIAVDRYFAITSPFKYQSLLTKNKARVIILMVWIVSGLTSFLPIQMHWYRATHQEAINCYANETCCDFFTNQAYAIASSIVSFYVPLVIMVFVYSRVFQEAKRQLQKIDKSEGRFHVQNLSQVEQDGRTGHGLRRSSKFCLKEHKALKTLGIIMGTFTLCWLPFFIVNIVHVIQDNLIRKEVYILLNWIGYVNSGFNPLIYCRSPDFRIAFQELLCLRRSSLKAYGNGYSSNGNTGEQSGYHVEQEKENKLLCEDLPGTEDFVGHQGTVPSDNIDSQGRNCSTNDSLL
Experiment [11] has as its target AP-2 complex subunit beta (Homo sapiens) (UniProt P63010). Briefly: inhibitors of arrestin peptide binding to AP2, pilot screen, biochemical, validation set, GST-AP2 beads, flow cytometry (AID 504541;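 active means inhibition above 54%, about 3 SD of non-fluorescent compounds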;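 further: AP2 carries R879A mutation and is captured from E. coli lysate; bead-bound FITC arrestin peptide fluorescence measuring arrestin peptide binding to AP2; 0% = DMSO wells and 100% = excess unlabeled arrestin peptide control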). Particulars: FITC arrestin peptide, at 10 µM, stronger effect = higher value, AP2 beta2 appendage fragment, R879A mutant.
The nature of experiment [12]: yeast V-ATPase proton transport modulators, S. cerevisiae, pHLuorin, HTS validation (AID 504600; in the data active means response above about 15%;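 further: plate controls were DMSO for no effect and reference compound for full effect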). The note with it: S. cerevisiae pHLuorin cytosolic pH, at 10 µM, stronger effect = higher value.
The test system of experiment [13] is anti-desmoglein-3 scFv antibody binding to human DSG3. Put plainly: inhibitors of anti-DSG3 scFv binding to DSG3, pilot screen, biochemical, validation compound set, bead-based, flow cytometry (AID 588368;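 active means binding below the plate cutoff, the plate median minus 3 SD, with a reading above zero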;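 further: signal is the median channel fluorescence of bead-bound GFP antibody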). Particulars: Protein G beads, DSG3-Fc, scFv-GFP binding, at 10 µM, stronger effect = lower value.
Experiment [14] is described as follows: inhibitors of fungal efflux pumps CDR1, CDR2, MDR1, pilot screen, validation compound set, multiplex, phenotypic (AID 588506;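 active means efflux inhibition above 0.42, the validation set average plus 4 SD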;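 further: Nile Red retained in cells so higher fluorescence means more efflux inhibition; 0 = negative control wells and 1 = enniatin B 25 µM full block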). The note with it: S. cerevisiae pump-expressing triplex, Nile Red efflux flow cytometry; at 10 µM; stronger effect = higher value; the pumps come from Candida albicans.
Experiment [15] addresses ATP-binding cassette sub-family B member 6 (Homo sapiens) (UniProt Q9NP58). Put plainly: ABCB6 transporter inhibitors, pilot screen, K562-ABCB6 cells, flow cytometry, validation set (AID 588550;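 active means inhibition above the screen-wide mean plus 3 SD, about 51%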;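 further: 0% = DMSO wells and 100% = benzethonium chloride 70 µM positive control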). Particulars: K562-ABCB6 porphyrin accumulation, 1 h, at 10 µM, stronger effect = higher value.
The nature of experiment [16]: promoters of myeloid differentiation in arrested cells, primary screen, cell-based, GFP/MAC1 double positive, flow cytometry, validation set (AID 588685).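 Further: compound exposure lasts four days before antibody staining and flow analysis; 0% = DMSO wells and 100% = 5 µM fulvestrant positive control.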 The note with it: ER-HoxA9 marrow cells, stronger effect = higher value, normalized: vehicle 0, fulvestrant 100.

Sequence of AP-2 complex subunit beta (Homo sapiens) (P63010 whole entry, looked up, the tested form may be a part, one chain of several): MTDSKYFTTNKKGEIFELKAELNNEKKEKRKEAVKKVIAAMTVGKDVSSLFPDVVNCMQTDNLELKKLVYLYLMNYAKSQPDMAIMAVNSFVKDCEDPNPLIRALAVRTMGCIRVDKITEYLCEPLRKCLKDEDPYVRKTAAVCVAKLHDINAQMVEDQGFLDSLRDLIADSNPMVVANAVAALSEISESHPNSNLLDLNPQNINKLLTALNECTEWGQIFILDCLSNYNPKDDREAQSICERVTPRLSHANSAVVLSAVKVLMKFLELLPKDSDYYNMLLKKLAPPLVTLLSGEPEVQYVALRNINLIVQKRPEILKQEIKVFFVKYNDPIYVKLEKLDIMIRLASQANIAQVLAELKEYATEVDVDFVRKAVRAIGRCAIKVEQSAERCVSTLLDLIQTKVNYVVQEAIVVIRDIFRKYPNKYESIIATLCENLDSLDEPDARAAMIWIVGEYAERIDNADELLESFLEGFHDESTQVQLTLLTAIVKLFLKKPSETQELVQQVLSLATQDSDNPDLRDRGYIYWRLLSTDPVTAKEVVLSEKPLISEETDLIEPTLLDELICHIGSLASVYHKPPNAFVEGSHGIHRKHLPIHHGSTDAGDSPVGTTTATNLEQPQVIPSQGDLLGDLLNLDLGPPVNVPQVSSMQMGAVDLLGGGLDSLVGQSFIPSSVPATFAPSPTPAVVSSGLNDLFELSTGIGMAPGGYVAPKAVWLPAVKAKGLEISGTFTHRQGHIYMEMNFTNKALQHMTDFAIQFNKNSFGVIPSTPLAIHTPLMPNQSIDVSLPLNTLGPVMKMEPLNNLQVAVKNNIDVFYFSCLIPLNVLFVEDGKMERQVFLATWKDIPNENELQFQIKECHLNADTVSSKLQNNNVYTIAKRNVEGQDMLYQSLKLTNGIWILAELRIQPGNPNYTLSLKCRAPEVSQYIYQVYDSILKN
Sequence of ATP-binding cassette sub-family B member 6 (Homo sapiens) (Q9NP58 whole entry, looked up): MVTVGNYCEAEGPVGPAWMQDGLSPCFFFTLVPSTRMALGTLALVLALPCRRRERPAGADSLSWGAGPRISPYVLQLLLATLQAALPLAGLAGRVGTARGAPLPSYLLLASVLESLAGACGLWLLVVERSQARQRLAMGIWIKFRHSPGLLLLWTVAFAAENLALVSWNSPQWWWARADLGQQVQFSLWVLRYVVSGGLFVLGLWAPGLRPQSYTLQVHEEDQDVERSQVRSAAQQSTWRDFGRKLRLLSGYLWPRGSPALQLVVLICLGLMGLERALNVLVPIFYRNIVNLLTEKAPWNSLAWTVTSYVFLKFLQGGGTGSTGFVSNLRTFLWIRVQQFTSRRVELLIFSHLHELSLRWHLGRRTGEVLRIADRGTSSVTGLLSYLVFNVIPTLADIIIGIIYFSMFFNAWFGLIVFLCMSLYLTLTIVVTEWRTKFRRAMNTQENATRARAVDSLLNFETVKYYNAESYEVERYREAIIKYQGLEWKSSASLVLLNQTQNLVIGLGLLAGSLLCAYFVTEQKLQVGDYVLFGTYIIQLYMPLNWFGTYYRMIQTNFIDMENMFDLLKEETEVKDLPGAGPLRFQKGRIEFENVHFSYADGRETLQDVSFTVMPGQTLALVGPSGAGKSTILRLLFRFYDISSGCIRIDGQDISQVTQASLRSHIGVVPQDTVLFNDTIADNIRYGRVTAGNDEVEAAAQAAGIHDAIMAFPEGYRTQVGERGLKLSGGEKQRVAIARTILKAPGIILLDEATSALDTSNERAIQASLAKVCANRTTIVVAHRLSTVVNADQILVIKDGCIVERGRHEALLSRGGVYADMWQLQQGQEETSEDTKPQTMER

Broadly, the inhibition is the drop in the measured response relative to a control, in per cent. `O=C(CN1C(=O)c2ccccc2S1(=O)=O)Nc1ccccc1`: the percent of DMSO control GFP in experiment [1] is 95.5% (inactive). For the same compound, the GFP response vs DMSO in experiment [2] was 126% (inactive); in experiment [4] it was 84.2% (inactive). The percent response of DMSO control in experiment [3] is 112% (inactive). Besides, the GFP response, % of DMSO in experiment [5] is 92.8% (inactive). This compound came in with a double positive events in experiment [6] of 67.7%. In addition, the vesicle binding response in [6] was 180% (inactive). For the same compound, the inhibition in experiment [7] was -72.1% (inactive); in [11], 7.49% (inactive); in experiment [15], 5% (inactive). For the same compound, in [8], the superoxide response (% of plate) is 98.5% (inactive). In addition, the aptamer binding inhibition in [9] is 0% (inactive). In addition, the response in experiment [10] is -2.34% (inactive); in experiment [12] it was -1.17% (inactive). In addition, the binding (% of control) in experiment [13] was 99% (inactive). In addition, the efflux inhibition (fraction of control) in experiment [14] is -0.31 (inactive). For the same compound, the differentiation response in experiment [16] is 10.6% (inactive).

Regarding `COc1ccc2c(C=O)cn(C)c2c1`, in experiment [1], the percent of DMSO control GFP was 89.8% (inactive). In addition, the GFP response vs DMSO in experiment [2] was 137% (inactive); in [4] it was 82% (inactive). For the same compound, in [3], the percent response of DMSO control is 103% (inactive). Also, the GFP response, % of DMSO in experiment [5] was 85% (inactive). Further, in experiment [6], the double positive events worked out at 66.8%. For the same compound, in [6], the vesicle binding response is 151% (inactive). Further, the inhibition is 6.46% (inactive) in experiment [7], 9.51% (inactive) in experiment [11] and 11% (inactive) in experiment [15]. The superoxide response (% of plate) in experiment [8] was 87.5% (inactive). In addition, in experiment [9], the aptamer binding inhibition is 7% (inactive). Further, the figures for the response in experiment [10] and in experiment [12] were -0.49% (inactive) and -4.19% (inactive), respectively. In [13], the binding (% of control) is 105% (inactive). The efflux inhibition (fraction of control) in experiment [14] was 0.27 (inactive). The differentiation response in experiment [16] is 4.91% (inactive).

Regarding `CC12CCC(C(=O)NCc3ccc4c(c3)OCO4)(CC1=O)C2(C)C` (centres undefined), the percent of DMSO control GFP in experiment [1] is 100% (inactive). The GFP response vs DMSO in experiment [2] was 98.6% (inactive); in experiment [4] it was 102% (inactive). The percent response of DMSO control in experiment [3] is 103% (inactive). The GFP response, % of DMSO in [5] is 107% (inactive). Moreover, the double positive events in [6] was 60.9%. For the same compound, the vesicle binding response in experiment [6] was 252% (inactive). Moreover, the inhibition in [7] was 0.59% (inactive); in experiment [11] it was 4.11% (inactive); in [15] it was 6% (inactive). The superoxide response (% of plate) in experiment [8] was 113% (inactive). Also, the aptamer binding inhibition in experiment [9] is 0% (inactive). In addition, the response was -30.8% (inactive) in [10] and -1.56% (inactive) in experiment [12]. In addition, the binding (% of control) in experiment [13] is 105% (inactive). Further, the efflux inhibition (fraction of control) in experiment [14] is 0.08 (inactive). The differentiation response in experiment [16] was -1.05% (inactive).

Consider `Cc1cc(O)c(C(C)C)cc1C1(c2cc(C(C)C)c(O)cc2C)OC(=O)c2ccccc21`, for which the percent of DMSO control GFP in [1] is 104% (inactive). The GFP response vs DMSO in [2] was 107% (inactive); in [4], 120% (inactive). Moreover, in experiment [3], the percent response of DMSO control was 104% (inactive). Besides, the GFP response, % of DMSO in [5] is 108% (inactive). This compound gave a double positive events in [6] of 61.7%. In experiment [6], the vesicle binding response is 219% (inactive). In addition, the inhibition in [7] is 43.2% (inactive); in experiment [11] it was 62.6% (active); in experiment [15], 5% (inactive). In addition, the superoxide response (% of plate) in [8] was 88.7% (inactive). Besides, the aptamer binding inhibition in [9] is -2% (inactive). Besides, the response in experiment [10] was 3.1% (inactive); in experiment [12], -4.85% (inactive). For the same compound, the binding (% of control) in experiment [13] was 101% (inactive). Moreover, in [14], the efflux inhibition (fraction of control) was -0.09 (inactive). For the same compound, the differentiation response in experiment [16] was 15.7% (inactive).

On to `CN(C)c1ccc(Nc2c3c4c(cccc4n(C)c2=O)C(=O)c2ccccc2-3)cc1`, for which the percent of DMSO control GFP in [1] is 99.3% (inactive). Besides, the values for the GFP response vs DMSO in [2] and in experiment [4] were 108% (inactive) and 126% (inactive), respectively. Besides, the percent response of DMSO control in experiment [3] is 111% (inactive). Moreover, in [5], the GFP response, % of DMSO is 108% (inactive). The compound also came in with a double positive events in experiment [6] of 60.5%. The vesicle binding response in [6] was 195% (inactive). In addition, the results for the inhibition in experiment [7], in [11] and in experiment [15] were -0.27% (inactive), 16.7% (inactive) and 3% (inactive), respectively. Moreover, in experiment [8], the superoxide response (% of plate) was 71% (inactive). Moreover, the aptamer binding inhibition in experiment [9] is 0% (inactive). Moreover, the response was -25.2% (inactive) in experiment [10] and -0.9% (inactive) in experiment [12]. For the same compound, the binding (% of control) in experiment [13] is 93.8% (inactive). Also, the efflux inhibition (fraction of control) in experiment [14] was -0.17 (inactive). Further, the differentiation response in experiment [16] is -9.91% (inactive).

Regarding `CC(C)C(CCN1C(=O)CCC1=O)C1CCOC(C)(C)C1` (centres undefined), the percent of DMSO control GFP in [1] was 103% (inactive). The GFP response vs DMSO in experiment [2] was 104% (inactive); in experiment [4], 95.8% (inactive). For the same compound, in experiment [3], the percent response of DMSO control is 100% (inactive). In addition, in experiment [5], the GFP response, % of DMSO was 101% (inactive). In experiment [6], the double positive events was 62.8%. Further, the vesicle binding response in [6] is 130% (inactive). For the same compound, the inhibition in [7] was 3.98% (inactive); in experiment [11], -12.4% (inactive); in experiment [15], 10% (inactive). Also, the superoxide response (% of plate) in experiment [8] is 103% (inactive). The aptamer binding inhibition in experiment [9] was 11% (inactive). Moreover, the response in experiment [10] was -1.22% (inactive); in experiment [12] it was -0.12% (inactive). The binding (% of control) in experiment [13] is 98.8% (inactive). Moreover, the efflux inhibition (fraction of control) in experiment [14] was 0.42 (inactive). Further, the differentiation response in experiment [16] is 4.97% (inactive).

Take `CCNC(=O)C(Cc1ccccc1)NC(=O)OCc1ccccc1` (centres undefined): the percent of DMSO control GFP in experiment [1] is 101% (inactive). In addition, the results for the GFP response vs DMSO in experiment [2] and in experiment [4] were 103% (inactive) and 117% (inactive), respectively. Besides, the percent response of DMSO control in [3] was 99.6% (inactive). Besides, the GFP response, % of DMSO in experiment [5] is 106% (inactive). Moreover, the double positive events in [6] stood at 62.5%. Besides, in [6], the vesicle binding response was 367% (inactive). In addition, the inhibition in experiment [7] is 19.3% (inactive); in experiment [11] it was 1.34% (inactive); in experiment [15], 6% (inactive). For the same compound, the superoxide response (% of plate) in [8] is 112% (inactive). In addition, the aptamer binding inhibition in experiment [9] was 2% (inactive). Moreover, the figures for the response in [10] and in experiment [12] were -19.9% (inactive) and 0.55% (inactive), respectively. For the same compound, in experiment [13], the binding (% of control) is 108% (inactive). Also, the efflux inhibition (fraction of control) in experiment [14] is 0 (inactive). The differentiation response in experiment [16] is -12.9% (inactive).
